Experimental data reported in PubChem BioAssay.
Calls of active or inactive are those of the source. Unless noted, how the calls were made is not given here.

Assays:
[1] = system: Wnt5a (protein binding on small-molecule microarray); test: small molecules binding Wnt5a protein – biophysical, small-molecule microarray, 635/667 nm fluorescence, primary screen (AID 1142); details: 635 nm fluorescence, higher = more signal;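 further: fluorescence read at 667 nm with signal to noise per printed feature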
[2] = ATP-based viability of Huh7 replicon cells – cell-based, CellTiter-Glo luminescence, basal, 48 h, cytotoxicity control for HCV replication inhibitor project, primary screen (AID 1143); details: higher = more signal, called active from +8 up or from −8 down;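 further: Huh7 hepatoma cells carrying a hepatitis C replication reporter with no stimulus; test concentration not given here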
[3] = Pseudomonas biofilm growth suppression – PAO1 strain, BacTiter-Glo luminescence, LB-PBS, primary screen (AID 1144); details: P. aeruginosa PAO1 biofilm, 12 h, higher = more signal
[4] = basal CRE-LacZ reporter activity in PC12 – cell-based, unstimulated, primary screen (AID 1145); details: no forskolin, luminescence, 4.5 h, higher = more signal, called active from +8 up or from −8 down
[5] = forskolin-driven CRE-LacZ activity in PC12 – cell-based, CRE-LacZ reporter, forskolin-stimulated, primary screen (AID 1146); details: luminescence, 4.5 h, higher = more signal, called active from +8 up or from −8 down;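 further: PC12 cells with 6xCRE LacZ reporter stimulated by forskolin 10 µM; beta-galactosidase reporter signal reflecting CREB driven transcription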
[6] = target: Streptavidin (Streptomyces avidinii) (UniProt P22629); test: compounds binding control protein streptavidin – biophysical, small-molecule microarray, 635/667 nm fluorescence, artefact control for SMM compound annotation, primary screen (AID 1147); details: higher = more signal;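 further: signal reflects streptavidin binding to arrayed compounds as a control protein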
[7] = probe aInhba binding on compound microarray – biochemical, small-molecule microarray, 635/667 nm fluorescence, primary screen (AID 1148); details: higher = more signal;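 further: score merges 667nm spot fluorescence with signal-to-noise for antibody binding to printed compounds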
Torsin-1A (Homo sapiens) [8] = target: Torsin-1A (Homo sapiens) (UniProt O14656); test: TOR1A wild-type binding on microarray – cell lysate, small-molecule microarray, lysate, 635/667 nm, primary screen (AID 1149); details: COS7 hTOR1A-WT lysate, 635 nm fluorescence, higher = more signal
Torsin-1A (Homo sapiens) [9] = target: Torsin-1A (Homo sapiens) (UniProt O14656); test: torsin A mutant lysate binding on microarrays – cell lysate, small-molecule microarray, COS7 lysate, 635/667 nm fluorescence, primary screen (AID 1150); details: COS7 hTOR1A mutant lysate, 635 nm fluorescence, higher = more signal;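 further: score pools 667 nm emission and signal to noise measuring lysate protein binding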
[10] = system: Sonic hedgehog protein (Shh); test: Sonic hedgehog microarray binding compounds – biochemical, small-molecule microarray, 635/667 nm fluorescence, primary screen (AID 1151); details: 635 nm fluorescence, higher = more signal;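 further: Shh protein binding to compounds spotted on small-molecule microarray slides; score combines spot fluorescence intensity with signal-to-noise across triplicate slides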

Chain of Streptavidin (Streptomyces avidinii) (P22629 whole entry, looked up): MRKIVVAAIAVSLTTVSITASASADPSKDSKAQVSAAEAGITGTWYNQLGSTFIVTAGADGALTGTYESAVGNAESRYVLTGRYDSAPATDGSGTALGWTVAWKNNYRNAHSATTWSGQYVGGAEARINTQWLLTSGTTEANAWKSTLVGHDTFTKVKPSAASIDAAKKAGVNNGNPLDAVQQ
Chain of Torsin-1A (Homo sapiens) (O14656 whole entry, looked up): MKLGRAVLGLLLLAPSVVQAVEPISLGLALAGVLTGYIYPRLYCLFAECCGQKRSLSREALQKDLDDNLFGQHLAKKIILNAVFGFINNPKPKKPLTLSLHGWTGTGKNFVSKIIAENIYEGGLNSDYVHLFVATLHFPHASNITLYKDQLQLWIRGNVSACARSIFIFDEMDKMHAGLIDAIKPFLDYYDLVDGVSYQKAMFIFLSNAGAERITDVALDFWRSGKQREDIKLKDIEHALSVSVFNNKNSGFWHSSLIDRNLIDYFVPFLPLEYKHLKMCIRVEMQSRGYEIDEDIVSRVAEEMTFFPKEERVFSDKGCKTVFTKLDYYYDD

SMILES | composite z-score [1] | z-score [2] | z-score [3] | z-score [4] | z-score [5] | composite z-score [6] | composite z-score [7] | composite z-score (Torsin-1A (Homo sapiens) [8]) | composite z-score (Torsin-1A (Homo sapiens) [9]) | composite z-score [10]
Cc1ccc(F)cc1S(=O)(=O)N[C@@H]1CCN(Cc2ccc3[nH]ccc3c2)C1 | -0.159 | -2.99 (inactive) | 1.17 (inactive) | -0.147 (inactive) | 0.49 (inactive) | 0.874 | -0.0403 | 0.247 | 0.608 | 0.711
COC(=O)c1ccc([C@H](NC(=O)c2ccccc2)[C@]2(C)C[C@H]2C2CCCCC2)cc1 | 0.0477 | -1.78 (inactive) | -0.718 (inactive) | 0.394 (inactive) | 1.28 (inactive) | 1.08 | 0.166 | -0.435 | 0.266 | -0.999
COCCOC(=O)N1C(=O)[C@@]2(c3cc(C#CCC(C(=O)OC)C(=O)OC)ccc31)[C@H](C(N)=O)[C@H]1C(=O)O[C@H](c3ccccc3)[C@H](c3ccccc3)N1[C@@H]2c1ccc(OCCO)cc1 | 0.787 | -2.89 (inactive) | -0.224 (inactive) | 0.478 (inactive) | -0.372 (inactive) | 0.528 | 0.105 | 0.704 | 0.643 | 1.07
CC#CCO[Si](C#CCCCCCC)(C(C)C)C(C)C | -1.15 | -1.03 (inactive) | -1.06 (inactive) | -0.374 (inactive) | 2.09 (inactive) | -2.45 | -0.288 | -1.46 | -1.03 | -1.62
CO[C@H]1O[C@H](CO)[C@@H](OC(=O)Nc2ccc(C(F)(F)F)cc2)[C@H](OC(=O)Nc2ccccc2-c2ccccc2)[C@H]1OC(=O)Nc1ccccc1-c1ccccc1 | 0.856 | -6.09 (inactive) | 0.435 (inactive) | 0.447 (inactive) | -0.747 (inactive) | 0.967 | 0.0504 | 0.276 | 0.263 | 1.61
CC(C)C(=C=CC[C@@H](O)c1ccc(OCCO)cc1)CCO | 0.224 | -2.09 (inactive) | -0.635 (inactive) | -0.844 (inactive) | -1.31 (inactive) | -0.292 | -0.0719 | -0.0298 | 0.167 | 1.59
C=CCOC(=O)[C@H]1[C@@H]2C(=O)O[C@@H](c3ccccc3)[C@@H](c3ccccc3)N2[C@@H](c2ccc(OCCOC(=O)[C@H]3C[C@H]4C(=O)NCC(=O)N4[C@H]3c3ccc(O)cc3)cc2)[C@]12C(=O)Nc1ccc(I)cc12 | 0.112 | -0.402 (inactive) | -1.01 (inactive) | -0.13 (inactive) | -0.8 (inactive) | 0.343 | -0.0736 | 0.406 | 0.349 | 1.55
COCCOC(=O)N1C(=O)[C@@]2(c3cc(C#CCC(C(=O)OC)C(=O)OC)ccc31)[C@H](C(=O)N1CCc3cc(OC)c(OC)cc3C1)[C@H]1C(=O)O[C@H](c3ccccc3)[C@H](c3ccccc3)N1[C@@H]2c1ccc(O)cc1 | 0.44 | -0.607 (inactive) | 0.0314 (inactive) | 0.0653 (inactive) | -0.572 (inactive) | 0.286 | 0.134 | 1.32 | 0.864 | 1.9
O=C1c2ccccc2[C@@]2(Cc3ccccc3N(Cc3ccccc3)C2=O)[C@H](c2ccc(CO)cc2)N1Cc1ccccc1 | -0.201 | 0.579 (inactive) | -0.124 (inactive) | 0.0279 (inactive) | 0.806 (inactive) | -0.0807 | -0.176 | -0.953 | -0.773 | -0.907
COc1ccc(C#Cc2ccc3c(c2)[C@]2(C(=O)N3)[C@H](C(=O)Nc3nc4ccccc4s3)[C@H]3C(=O)O[C@H](c4ccccc4)[C@H](c4ccccc4)N3[C@@H]2c2ccc(OCCO)cc2)cc1 | 0.505 | -0.974 (inactive) | -0.953 (inactive) | -1.43 (inactive) | -0.545 (inactive) | 1.57 | 0.153 | 0.504 | 0.887 | 1.06
CN(C)CCCNC(=O)[C@@H]1c2ccccc2C(=O)N(C2Cc3ccccc3C2)[C@H]1c1ccc(CO)cc1 | -0.128 | -0.701 (inactive) | 0.491 (inactive) | -0.502 (inactive) | -1.14 (inactive) | 0.359 | 0.217 | 0.798 | 0.802 | 0.318
CCc1cccc(NC(=O)O[C@H]2[C@H](OC(=O)Nc3ccc4c(c3)OCO4)[C@H](OC(=O)Nc3ccc4c(c3)OCO4)[C@@H](OC)O[C@@H]2CO)c1 | 0.322 | -4.18 (inactive) | -0.373 (inactive) | -0.3 (inactive) | -0.321 (inactive) | 0.0602 | 0.0497 | 0.138 | 0.97 | 1.91
COc1ccc([Si](C)(C)[C@@H]2[C@@H](CCO)O[C@]3(C(=O)N(Cc4ccccc4)c4ccc(N5C(=O)c6ccccc6Oc6ccccc65)cc43)[C@H]2C)cc1 | -0.204 | -5.7 (inactive) | -0.332 (inactive) | 1.07 (inactive) | 1.07 (inactive) | -0.059 | -0.128 | -0.642 | -0.32 | 0.459
CCCCNC(=O)c1ccc(C#C[Si](C)(C)C)c(OC(C)=O)c1 | -0.0504 | -0.155 (inactive) | 0.305 (inactive) | -0.773 (inactive) | 0.0361 (inactive) | 0.184 | -0.12 | 0.18 | 1.1 | 0.985
CN(C)CCCCNC(=O)[C@H]1C[C@H]2C(=O)NCC(=O)N2[C@H]1c1cccc(OCCO)c1 | 0.133 | 0.344 (inactive) | -0.254 (inactive) | -0.398 (inactive) | 0.586 (inactive) | -1.04 | -0.202 | 0.0774 | -0.0032 | 2.19
COCCOC(=O)N1C(=O)[C@@]2(c3cc(C#CCCO)ccc31)[C@H](c1ccc(O)cc1)N1[C@H](c3ccccc3)[C@H](c3ccccc3)OC(=O)[C@H]1[C@@H]2C(=O)N1CCc2cc(OC)c(OC)cc2C1 | 0.565 | 0.0501 (inactive) | -0.883 (inactive) | -0.0647 (inactive) | -1.05 (inactive) | 0.354 | 0.628 | 1.07 | 0.761 | 1.32
COC(=O)C1=CC(CCCO)=CC(c2ccc(CN3CCCC3)cc2)N(Cc2sc3ccccc3c2Cl)C=C1C(=O)OC (stereo not given) | 1.25 | -3.24 (inactive) | -0.782 (inactive) | 0.209 (inactive) | -1.74 (inactive) | 1.85 | 0.662 | 0.591 | 1.88 | 0.836
CC(C)[C@@H](C(=O)O)n1cc(-c2ccccc2)nn1 | 0.0953 | 0.0466 (inactive) | 0.69 (inactive) | 0.251 (inactive) | 0.0824 (inactive) | 1.23 | 0.019 | 0.466 | 1.16 | 0.128
CC(C)C(=C=CC[C@@H](O)c1cccc(OCCO)c1)CCO | 0.263 | -0.219 (inactive) | -0.468 (inactive) | 1.37 (inactive) | -0.755 (inactive) | -0.236 | 0.442 | 0.462 | 0.0336 | 0.567
CCOC(=O)C1=C[C@@H](C(C)(C)C)N(S(=O)(=O)c2ccc(C)cc2)[C@H]1c1ccccc1Cl | 0.548 | -3.79 (inactive) | 1.6 (inactive) | 0.986 (inactive) | 1.53 (inactive) | 1.11 | 0.029 | 0.296 | 0.315 | 0.577
O=C1O[C@@H](c2ccccc2)[C@@H](c2ccccc2)N2[C@@H](c3ccc(OCCO)cc3)[C@]3(C(=O)Nc4ccc(C#CCCO)cc43)[C@@H](C(=O)Nc3nc4ccccc4s3)[C@H]12 | 0.482 | -2.56 (inactive) | -0.397 (inactive) | 0.389 (inactive) | 0.0759 (inactive) | 1.05 | 0.0291 | 0.222 | 0.79 | 0.589
C=C(COC)/C(=C/C[C@@H](OC(C)=O)c1ccccc1OCCO)c1cc(C(=O)OC)ccc1OC | 0.143 | -1 (inactive) | -0.765 (inactive) | 11.4 (active) | 0.323 (inactive) | -0.333 | -0.188 | 0.237 | 0.612 | 0.94
[N-]=[N+]=NCc1ccccc1C[C@]1(C(=O)N2CCOCC2)N=C(c2ccc(OCCCO)cc2)O[C@H]1c1ccccc1CN=[N+]=[N-] | 1.42 | -3.43 (inactive) | -0.52 (inactive) | 0.778 (inactive) | -1.32 (inactive) | 1.24 | 1.28 | 0.3 | 0.863 | -0.0561
COC(=O)[C@@]1(CCS(=O)(=O)c2ccccc2)N=C(c2ccc(OCCCO)cc2)O[C@H]1c1ccccc1N=[N+]=[N-] | 0.0174 | -3.08 (inactive) | -0.16 (inactive) | 0.377 (inactive) | -0.112 (inactive) | 0.586 | 0.0519 | 1.83 | 1.04 | 1.2
C=CCNC(=O)[C@H]1[C@@H]2C(=O)O[C@@H](c3ccccc3)[C@@H](c3ccccc3)N2[C@@H](c2ccccc2OCCO)[C@]12C(=O)N(C(=O)OCCOC)c1ccccc12 | 0.307 | -4.39 (inactive) | 0.369 (inactive) | -0.195 (inactive) | 6.34 (inactive) | 0.618 | -0.358 | -0.025 | 0.664 | 1.14
NC(=O)NCC#Cc1ccc2c(c1)[C@]1(C(=O)N2)[C@H](C(=O)Nc2nc3ccccc3s2)[C@H]2C(=O)O[C@H](c3ccccc3)[C@H](c3ccccc3)N2[C@@H]1c1ccc(OCCO)cc1 | 0.262 | 0.378 (inactive) | -1.02 (inactive) | 0.182 (inactive) | -0.199 (inactive) | 1.11 | 0.264 | -0.657 | -0.628 | 0.287
CCCCCCCCCCC(O)C1C=CC2C(=O)N(C)C(=O)C2N1N1CCCCC1 (stereo not given) | -0.542 | -0.6 (inactive) | 0.816 (inactive) | 0.0569 (inactive) | 1.39 (inactive) | -0.862 | -0.0762 | -0.0728 | 0.522 | -1.89
O=C1O[C@H](c2ccccc2)[C@H](c2ccccc2)N2[C@H]1[C@@H](C(=O)NC[C@H](O)c1ccccc1)[C@]1(C(=O)Nc3ccc(C#CCCO)cc31)[C@H]2c1ccccc1OCCO | -0.24 | -1.9 (inactive) | -0.491 (inactive) | -0.141 (inactive) | -0.27 (inactive) | -0.0243 | 0.0633 | 0.898 | 1.01 | 1.97
C=CCN1C(=O)[C@]2(O[C@H](CCO)[C@@H]([Si](C)(C)c3ccc(OC)cc3)[C@@H]2C)c2ccccc21 | -0.381 | -8 (inactive) | -0.566 (inactive) | 19.5 (active) | -3.3 (inactive) | -0.652 | -0.209 | -0.958 | -0.0259 | -1.12
